# Assay outcomes (PubChem BioAssay)
# Hits are enriched below; roughly 10% of the tested compounds scored in any of these assays.
# Luc counter: blocks Kinase-Glo luciferase, a counter-screen artifact; Q27757; Kinase-Glo luciferase, ATP luminescence, 8 min; Potency, µM (doses to about 38.3 µM), for the others: top-dose activity change, negative = inhibition, hits mostly inhibitors; hit rate 0.28% among 200,000; active = well fitted inhibition curve with a large enough effect; inconclusive = small, poorly fitted or top-dose-only effect; note: potency is the fitted concentration of half-maximal effect; nearly all actives have a fitted effect of over 60% in size
#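 Compounds were added to a substrate mix at pH 7.2 (50 mM imidazole, 10 uM ATP, within the enzyme's linear range), followed by Kinase-Glo detection reagent; luminescence was measured after 8 minutes at ambient temperature.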
# LMNA splice mod: LMNA splicing modulation; HeLa LMNA splicing GFP/RFP minigene ratio, 48 h; Potency, µM (top dose mostly 46.1 µM), inactives show top-dose ratio change, negative = inhibition, actives largely listed as inhibitors; hit rate 0.01% among 200,000; AID 1487; active = well fitted inhibition curve with a large enough effect in the signal ratio, with a control signal flat, not every such curve was filed as active; inconclusive = small, poorly fitted or top-dose-only effect, or effect the other way, or a change in a side signal; the % refers to the signal ratio; note: potency is the fitted concentration of half-maximal effect
#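 Read-out is the ratio of GFP to DsRed2 object intensity, acquired by 488 nm laser-scanning cytometry on HeLa lamin A-EGFP minigene reporter cells. Compound incubation 48 hrs at 37 °C in Opti-MEM with 2% FBS; DMSO 0.5% final.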
# ALDH1A1 block: inhibitors of human aldehyde dehydrogenase 1A1; AID 1030; Potency, µM (series often up to 75.3 µM), without a hit: at the top dose activity, negative = inhibition, usual class: inhibitors; Purified ALDH1A1, NADH fluorescence, propionaldehyde substrate; hit rate 7.3% among 220,000;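 note: potency is the fitted concentration of half-maximal effect; plate controls were no enzyme wells and a reference inhibitor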
# HPGD block: HPGD (human) dehydrogenase inhibition; purified HPGD, NADH fluorescence kinetic, PGE2 substrate; hit rate 4.3% among 150,000; Potency, µM, without a hit: top-dose activity change, negative = inhibition, actives largely listed as inhibitors; note: potency is the fitted concentration of half-maximal effect
# Target sequence (P15428 whole entry, looked up): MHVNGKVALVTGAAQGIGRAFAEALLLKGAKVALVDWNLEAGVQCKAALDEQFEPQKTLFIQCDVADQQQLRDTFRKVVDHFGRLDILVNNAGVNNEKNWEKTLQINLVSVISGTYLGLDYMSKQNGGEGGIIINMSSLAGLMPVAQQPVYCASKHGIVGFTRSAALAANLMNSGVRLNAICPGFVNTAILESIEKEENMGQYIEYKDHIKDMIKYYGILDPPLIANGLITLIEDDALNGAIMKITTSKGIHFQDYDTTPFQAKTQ
#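 20 nM HPGD preincubated 15 min at room temperature with compound in 50 mM Tris-HCl pH 8, 0.01% Tween 20. Started with 1 mM NAD+ and 30 uM prostaglandin E2; NADH fluorescence (360/450 nm) read 5 times over 30-s intervals, last minus first.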
# PNC inhibitor: perinucleolar compartment assembly inhibition; hit rate 3.1% among 140,000; AID 2417; PC3M PTB-GFP, PNC prevalence imaging, 16 h; hits give low values; activity change (PNC), negative = inhibition, % at 10 µM;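 active = readout at or below -70, meaning at least 70% loss of cells showing the perinucleolar compartment, a nuclear body marking cancer cells; inconclusive = readout between -30 and a set limit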;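 note: plate controls were DMSO wells for no effect and camptothecin positive control wells for full effect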
#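 PC3M cells stably expressing PTB-GFP, 750–1000 cells/well, treated 16 h at 37 °C with compound (23 nl of library stock), in duplicate. After paraformaldehyde fixation and Hoechst stain, imaged at 20x; PNC prevalence scored by image analysis.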
# The depositor's hits bear a star; u = inconclusive; x = no result given; [ ] = remark or other dose. Unless noted, calls come from the whole dose curve; as a rule, active = well fitted inhibition curve with a large enough effect (not every such curve was filed as active); inconclusive = small, poorly fitted or top-dose-only effect, or another doubt; inactive = no such curve, though single readings can be large or run the other way. Unless noted, % is set by controls: 0 for no effect and ±100 for the full control effect.
SMILES,Luc counter,LMNA splice mod,ALDH1A1 block,HPGD block,PNC inhibitor
Cc1cc(C)c(NC(=O)CSc2nc3c([nH]c4ccccc43)c(=O)n2C)c(C)c1,x,8%[46 µM],x,x,x
Cc1ccc(/C(C#N)=C\c2cn(C)c3ccccc23)cc1,-1%,u,1%,-5%,-8
CCn1c(O)c(N=NC(=O)CNC(=O)c2ccco2)c2ccccc21,0%,u,-5%,-3%,19
O=C1/C(=C/c2cccnc2)CCC/C1=C\c1cccnc1,15%,u,-3%,-17%,7
O=C(NC1CC2CCC1C2)C1COc2ccccc2O1 (stereo not drawn),-2%,-1%,3%,14µM*,-86*
Cc1ccc(SCCC(=O)N2CCC(C)CC2)cc1,-3%,u,u,7.9µM*,22
c1c[nH]c(CN2CCOCC2)n1,-6%[7.66 µM],x,-15%[13.5 µM],-4%,x
O=C(c1ccc(S(=O)(=O)c2ccc(F)cc2)c([N+](=O)[O-])c1)N1CCCCCC1,-2%,u,-3%,-14%,-119*
COc1ccc(N(C(=O)c2ccco2)S(=O)(=O)c2ccc(F)cc2)cc1,6%,-5%,-1%,28µM*,39
C/C(=N/NS(=O)(=O)c1ccc(C)cc1)P(=O)(O)O,-1%[7.66 µM],x,9%[13.5 µM],-14%,x
COc1ccc(Nc2nnc(SCC(=O)Nc3ccc4[nH]c(=O)[nH]c4c3)s2)cc1,x,x,16µM*,x,x
O=C(CSc1nc2ccccc2c(=O)[nH]1)Nc1ccc(S(=O)(=O)N2CCCC2)cc1,1%,u,2.2µM*,14µM*,-1
O=C(COC(=O)c1ccc(CO)cc1)NCc1cccs1,-1%,8%,5%,32µM*,17
O=C(/C=C/c1ccccc1)c1ccc2c(c1)OCCCCO2,-11%,u,u,u,u
CCN1C(=O)/C(=C/c2nc3ccccc3c(=O)n2-c2ccccc2)c2ccccc21,-2%,u,u,-11%,u
CC1=C(CC[C@H](C)CO)O[C@@H]2C[C@@H]3[C@H]4CC[C@H]5C[C@@H](O)CC[C@]5(C)[C@@H]4CC(=O)[C@@]3(C)[C@@H]12,-3%[7.66 µM],x,-10%[13.5 µM],-3%,x
Cc1ccc(C(=O)NC(=S)Nc2ccc(S(=O)(=O)N(C)c3ccccc3)cc2)cc1,-5%,6%,11µM*,-7%,u
c1csc(CNc2ccnc(-c3ccoc3)n2)c1,x,u,11µM*,x,x
Cn1ncc2c(Nc3ccc(-c4ccccc4)cc3)ncnc21,0%,u,u,u,-82*
N/C(=N\OC(=O)c1cccc([N+](=O)[O-])c1)c1ccccn1,13µM*,-12%[46 µM],u,x,x
COc1ccc(N2CSC3=C(C#N)C(c4ccc(OC)c(OC)c4)CC(=O)N3C2)c(OC)c1 (stereo not drawn),-4%,1%,11µM*,10µM*,0
CCSc1nc2cc(OC)c(OC)cc2c(=O)n1CC,-4%,0%,8.9µM*,-13%,7
CSCCC(NC(=O)c1ccccc1)C(=O)O (stereo not drawn),2%,x,5%,x,x
O=C(NCCSc1ccccc1)c1cccnc1,5%,4%,u,-29%,-15
CCOC(=O)c1sc(NC(=O)c2cc(-c3ccc(C)cc3)nc3ccccc23)c(C#N)c1C,-2%,6%,u,22µM*,51
SMILES,Luc counter,LMNA splice mod,ALDH1A1 block,HPGD block,PNC inhibitor
CN(C(=O)COc1cc(=O)n(C)c2ccccc12)c1ccc(Cl)cc1,3%,-7%,u,-9%,12
C=CCn1c(N)c(C(=O)Nc2ccc(C)cc2)sc1=S,1%,15%,10%,-4%,38
COc1ccc(N2CCCn3c2nc2c3c(=O)n(CCc3ccccc3)c(=O)n2C)cc1,-1%,0%,u,-19%,5
COc1ccc(OC)c(/C=C/C(=O)Nc2ccc(OC)nc2)c1,-1%,-19%[46 µM],u,x,x
CCc1ccc(/C=N\NC(=O)c2ccc(Br)o2)s1,-10%,9%,-4%,-24%,-3
CCOC(=O)c1c(-c2ccccc2)oc2ccc(O)c(CN3CCN(C)CC3)c12,-1%,u,u,2%,-114*
Cc1ccccc1CN1C2=NCCN2C(=O)C2=C1CCN(Cc1ccccc1)C2,-2%[7.66 µM],x,6%[13.5 µM],-5%,x
COCCC(=O)N1CCCC(CCC(=O)NCc2ccc(F)c(F)c2)C1 (stereo not drawn),1%,-3%[46 µM],2%,x,x
O=C(c1cnccn1)N1CCC2(CCCN(c3cccc(-c4ccccc4)c3)C2)CC1,-1%,x,-1%,-9%,x
Cc1nc2nc[nH]c2cc1Br,-3%,6%,-20%,-18%,3
CCCNC(=O)c1ccc2c(c1)nc(C)n2-c1cccc(C)c1,x,-19%[46 µM],x,x,x
COc1cc(/C=C\C(=O)N2CCC=CC2=O)cc(OC)c1OC,0%[17.1 µM],u,u,-5%,x
N#CC[N+]1(Cc2ccccn2)CCCC1,-1%[7.66 µM],x,-5%[13.5 µM],-13%,x
Cc1oc2ncn(C)c(=O)c2c1C(=O)N1CCN(c2ccc(Cl)cc2)CC1,x,4%[46 µM],x,x,x
COc1ccc(-c2nc3cc(NC(=O)COc4ccccc4C)ccc3o2)cc1,x,18%[46 µM],x,x,x
O=C1CSC(=NC2CCCCC2)N1,0%,-12%,7.9µM*,-8%,u
O=C1NCCN1C(=O)N(c1ccccc1)c1ccccc1,2%,5%,u,-8%,-124*
COCC(C)n1c(C)cc(C(=O)CSc2nc3ccccc3c(=O)[nH]2)c1C (stereo not drawn),-5%,u,-8%,32µM*,36
CCc1ccccc1NC(=O)Cn1c(=O)n(-c2ccc(C)cc2)c(=O)c2c1c1cc(C)ccc1n2C,x,15%[46 µM],x,x,x
NC(=O)Cn1c2[n+](c3ccccc31)CC(O)CS2 (stereo not drawn),-1%,5%,11µM*,-9%,-10
COc1ccc(OC2C(=O)N(c3ccc(C)c(C)c3)C2c2ccc(OC)c(OC)c2)cc1 (stereo not drawn),0%,-18%,-1%,1%,u
Cc1cc(NC(=O)c2ccc3c(c2)OCO3)ccc1NC(=O)c1ccco1,11µM*,-7%,-4%,-13%,-3
COc1ccc(S(=O)(=O)n2nc(-c3ccc(Cl)cc3)cc2N)cc1OC,0%,-19%,89µM*,-19%,-7
COc1ccc(C(=O)ON=C2CCN(c3ccc([N+](=O)[O-])cc3)CC2)cc1,-3%,16%,4µM*,-13%,9
C=CCNC(=O)c1ccccc1NC(=O)c1cccc2ccccc12,-5%,-16%,u,-19%,u
Cc1cc(SCNC(=O)c2ccccc2)nc(C(C)C)n1,-4%,x,u,x,x
COc1ccc(Nc2cc(=O)n(C3CCCCC3)c(=O)[nH]2)c(OC)c1,-9%,8%,7.1µM*,-3%,81
CCCN(CCC)S(=O)(=O)c1ccc2c(c1)CCCN2C(C)=O,-3%,u,5µM*,-9%,-1
Cc1csc(NC(=O)c2nc(-c3ccccc3)n(-c3ccccc3)n2)n1,-2%,u,14µM*,-8%,28
